Laboratory results from PubChem BioAssay.

test: growth of efflux-deficient E. coli DRC39 – strain DRC39, OD650, 24 h, E. coli filamentation inducers, primary screen (AID 1178);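 note: growth measured as culture turbidity by optical density at 650 nm; test concentration not given here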; settings: E. coli DRC39 acrAB, higher = more signal, called active from +8 up or from −8 down

z-score, inactive:
CC1(C)[C@@H]2CC(C(O)C3C=CC4C(=O)N(c5ccccc5)C(=O)C4N3Nc3ccccc3F)=C[C@@H]1C2 (stereo partly drawn) 0.018, COc1ccc(C#Cc2ccc3c(c2)[C@]2(C(=O)N3)[C@H](C(N)=O)[C@H]3C(=O)O[C@H](c4ccccc4)[C@H](c4ccccc4)N3[C@@H]2c2ccc(O)cc2)cc1 0.666, COc1ccc([Si](C)(C)[C@@H]2[C@@H](CCO)O[C@]3(C(=O)N(Cc4ccc(N5C(=O)c6ccccc6Oc6ccccc65)cc4)c4ccccc43)[C@H]2C)cc1 0.365, NC(=O)NCC#Cc1ccc2c(c1)[C@]1(C(=O)N2)[C@H](c2ccc(O)cc2)N2[C@H](c3ccccc3)[C@H](c3ccccc3)OC(=O)[C@H]2[C@@H]1C(=O)NC[C@H](O)c1ccccc1 0.203, CO[C@H]1O[C@H](CO)[C@@H](OC(=O)c2ccc(Br)cc2)[C@@H]2OC(=O)[C@H](Cc3cccc(Br)c3)C/C=C/C[C@@H](Cc3cccc(Br)c3)C(=O)O[C@@H]12 0.198, CO[C@H]1O[C@H](CO)[C@@H](OC(=O)Nc2cccc(F)c2)[C@H](OC(=O)Nc2ccc3c(c2)OCO3)[C@H]1OC(=O)Nc1ccc2c(c1)OCO2 1.49, CC(C)C[C@H]1NC(=O)[C@H](C)NC(=O)[C@@]23C(=O)N[C@@H](Cc4ccccc4)C2[C@H](C)[C@@]2(C)O[C@H]2C3/C=C/C/C=C\CNC1=O (stereo partly drawn) -0.599, Cc1ccc(C(C)CC(O)C2C=CC3C(=O)N(Cc4ccccc4)C(=O)C3N2n2cnnc2)o1 (stereo not drawn) -1.46, COCCCNC(=O)[C@@]1(Cc2ccccc2)COC(c2ccc(OCCCO)cc2)=N1 -0.13, O=C1c2ccccc2[C@](Cc2ccccc2I)(C(=O)NC2CC2)[C@H](c2ccc(CO)cc2)N1Cc1ccccc1Cl 0.258, CCOC(=O)C[C@H]1[C@H](OC(=O)Cc2ccc3c(c2)OCO3)[C@@H](NC(=O)c2ccccc2)c2cc(OCCCO)ccc2N1C(=O)c1ccccc1 0.31, CCOC(=O)C1=CC[C@@H](c2ccc(N(CC)CC)cc2)N(S(=O)(=O)c2ccc(C)cc2)[C@H]1c1ccc([N+](=O)[O-])cc1 -0.19, COC(=O)C(CC#Cc1ccc2c(c1)[C@]1(C(=O)N2)[C@H](C(=O)N2CCc3cc(OC)c(OC)cc3C2)[C@H]2C(=O)O[C@H](c3ccccc3)[C@H](c3ccccc3)N2[C@@H]1c1ccc(OCCO)cc1)C(=O)OC -0.538, CC(C)N1C(=O)c2ccccc2[C@](C)(C(=O)O)[C@@H]1c1ccc(CO)cc1 0.0212, C=CCC(OC(C)=O)[C@@H]1[C@@H](N(Cc2ccc(-c3ccccc3)cc2)C(=O)c2cccc3ccccc23)c2cc(OCCCO)ccc2N1C(=O)c1ccc2ccccc2n1 (stereo partly drawn) 0.908, [N-]=[N+]=Nc1ccccc1[C@H]1OC(c2ccc(OCCCO)cc2)=N[C@@]1(Cc1ccccc1)C(=O)NCc1ccccc1 2.01, COCCCNC(=O)[C@]1(CCS(=O)(=O)c2ccccc2)N=C(c2ccc(OCCCO)cc2)O[C@@H]1c1ccccc1 0.604, NC(=O)NCC#Cc1ccc2c(c1)[C@]1(C(=O)N2)[C@H](c2ccc(OCCO)cc2)N2[C@H](c3ccccc3)[C@H](c3ccccc3)OC(=O)[C@H]2[C@@H]1C(=O)N1CCCCCCC1 -0.172, O=C1C[C@@](C(=O)O)(c2ccc([N+](=O)[O-])cc2)[C@@H](c2ccc(CO)cc2)N1CC12CC3CC(CC(C3)C1)C2 0.667, O=C1C[C@@](C(=O)NCc2ccccc2)(c2ccc([N+](=O)[O-])cc2)[C@@H](c2ccc(CO)cc2I)N1C1CCCCC1 0.445, COc1cccc(C[C@H]2C[C@@H](CO[Si](C(C)C)(C(C)C)C(C)C)N3C(=O)[C@]4(C(C)=O)O[C@]23[C@H]2C(=O)N(C)C(=O)[C@H]24)c1 -0.356, COCC(=C=CC[C@@H](O)c1ccccc1OCCO)C[C@@H](O)COCc1ccccc1 2.4, COC(=O)C(CC#Cc1ccc2c(c1)[C@]1(C(=O)N2)[C@H](C(=O)N2CCc3cc(OC)c(OC)cc3C2)[C@H]2C(=O)O[C@H](c3ccccc3)[C@H](c3ccccc3)N2[C@@H]1c1ccc(O)cc1)C(=O)OC 0.414, CN1C(=O)C2C=CC(C(O)COCc3ccccc3)N(Nc3ccccc3)C2C1=O (stereo not drawn) -0.925, Cc1ccccc1C(O)C1C=CC2C(=O)N(Cc3ccccc3)C(=O)C2N1n1cnnc1 (stereo not drawn) -0.197

test: growth of efflux-deficient E. coli DRC39 – strain DRC39, OD650, 48 h, E. coli filamentation inducers, primary screen (AID 1179);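 note: screen aims at cell division blockers that make cells filament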; settings: E. coli DRC39 delta-acrAB growth, higher = more signal, called active from +8 up or from −8 down

z-score, inactive:
Cc1cc(C)c(C(O)C2C=CC3C(=O)N(c4ccccc4)C(=O)C3N2Nc2ccccc2)c(C)c1 (stereo not drawn) 0.445, O=C1O[C@H](c2ccccc2)[C@H](c2ccccc2)N2[C@H]1[C@@H](C(=O)N1CCN(c3ncccn3)CC1)[C@]1(C(=O)Nc3ccc(C#CCCO)cc31)[C@H]2c1ccc(OCCO)cc1 -0.432, O=C1CSC(c2cccc([N+](=O)[O-])c2)N1c1ccccc1 (stereo not drawn) 0.869, COC(=O)C(CC#Cc1ccc2c(c1)[C@]1(C(=O)N2)[C@H](c2ccc(O)cc2)N2[C@H](c3ccccc3)[C@H](c3ccccc3)OC(=O)[C@H]2[C@@H]1C(=O)O)C(=O)OC -0.286, COCCCNC(=O)[C@@]1(Cc2ccccc2I)c2ccccc2C(=O)N(Cc2ccccc2Cl)[C@H]1c1ccc(CO)cc1 0.607, COC(=O)[C@]1(Cc2ccccc2CN=[N+]=[N-])N=C(c2ccc(OCCCO)cc2)O[C@@H]1c1ccccc1 -0.865, CN(C)CCCCCCNC(=O)[C@@H]1C[C@@H]2C(=O)NCC(=O)N2[C@@H]1c1ccc(O)cc1 -0.823, COC(=O)c1ccc(OC)c(/C=C\CC(CCc2ccccc2)OC(=O)c2ccncc2)c1 (stereo not drawn) -0.379, CCOC(=O)C[C@H]1[C@H](OC(=O)Cc2ccc3c(c2)OCO3)[C@@H](NC(=O)c2ccccc2)c2cc(OCCCO)ccc2N1C(=O)c1ccc2ccccc2n1 0.88, CCCNC(=O)[C@@]1(Sc2ccc(C)cc2)CC(=O)N(Cc2ccccc2)[C@@H]1c1ccc(CO)cc1I 0.0547, CC1(C)[C@@H]2CC(C(O)C3C=CC4C(=O)N(c5ccccc5)C(=O)C4N3Nc3ccccc3F)=C[C@@H]1C2 (stereo partly drawn) 0.985, COc1ccc(C#Cc2ccc3c(c2)[C@]2(C(=O)N3)[C@H](C(N)=O)[C@H]3C(=O)O[C@H](c4ccccc4)[C@H](c4ccccc4)N3[C@@H]2c2ccc(O)cc2)cc1 0.714, COc1ccc([Si](C)(C)[C@@H]2[C@@H](CCO)O[C@]3(C(=O)N(Cc4ccc(N5C(=O)c6ccccc6Oc6ccccc65)cc4)c4ccccc43)[C@H]2C)cc1 -0.275, NC(=O)NCC#Cc1ccc2c(c1)[C@]1(C(=O)N2)[C@H](c2ccc(O)cc2)N2[C@H](c3ccccc3)[C@H](c3ccccc3)OC(=O)[C@H]2[C@@H]1C(=O)NC[C@H](O)c1ccccc1 0.841, CO[C@H]1O[C@H](CO)[C@@H](OC(=O)c2ccc(Br)cc2)[C@@H]2OC(=O)[C@H](Cc3cccc(Br)c3)C/C=C/C[C@@H](Cc3cccc(Br)c3)C(=O)O[C@@H]12 0.188, CO[C@H]1O[C@H](CO)[C@@H](OC(=O)Nc2cccc(F)c2)[C@H](OC(=O)Nc2ccc3c(c2)OCO3)[C@H]1OC(=O)Nc1ccc2c(c1)OCO2 0.378, CC(C)C[C@H]1NC(=O)[C@H](C)NC(=O)[C@@]23C(=O)N[C@@H](Cc4ccccc4)C2[C@H](C)[C@@]2(C)O[C@H]2C3/C=C/C/C=C\CNC1=O (stereo partly drawn) -0.555, Cc1ccc(C(C)CC(O)C2C=CC3C(=O)N(Cc4ccccc4)C(=O)C3N2n2cnnc2)o1 (stereo not drawn) -1.22, COCCCNC(=O)[C@@]1(Cc2ccccc2)COC(c2ccc(OCCCO)cc2)=N1 0.993, O=C1c2ccccc2[C@](Cc2ccccc2I)(C(=O)NC2CC2)[C@H](c2ccc(CO)cc2)N1Cc1ccccc1Cl -0.507, CCOC(=O)C[C@H]1[C@H](OC(=O)Cc2ccc3c(c2)OCO3)[C@@H](NC(=O)c2ccccc2)c2cc(OCCCO)ccc2N1C(=O)c1ccccc1 0.676, CCOC(=O)C1=CC[C@@H](c2ccc(N(CC)CC)cc2)N(S(=O)(=O)c2ccc(C)cc2)[C@H]1c1ccc([N+](=O)[O-])cc1 -0.0619, COC(=O)C(CC#Cc1ccc2c(c1)[C@]1(C(=O)N2)[C@H](C(=O)N2CCc3cc(OC)c(OC)cc3C2)[C@H]2C(=O)O[C@H](c3ccccc3)[C@H](c3ccccc3)N2[C@@H]1c1ccc(OCCO)cc1)C(=O)OC 0.704, CC(C)N1C(=O)c2ccccc2[C@](C)(C(=O)O)[C@@H]1c1ccc(CO)cc1 0.421, C=CCC(OC(C)=O)[C@@H]1[C@@H](N(Cc2ccc(-c3ccccc3)cc2)C(=O)c2cccc3ccccc23)c2cc(OCCCO)ccc2N1C(=O)c1ccc2ccccc2n1 (stereo partly drawn) 0.376, [N-]=[N+]=Nc1ccccc1[C@H]1OC(c2ccc(OCCCO)cc2)=N[C@@]1(Cc1ccccc1)C(=O)NCc1ccccc1 1.76, COCCCNC(=O)[C@]1(CCS(=O)(=O)c2ccccc2)N=C(c2ccc(OCCCO)cc2)O[C@@H]1c1ccccc1 0.607, NC(=O)NCC#Cc1ccc2c(c1)[C@]1(C(=O)N2)[C@H](c2ccc(OCCO)cc2)N2[C@H](c3ccccc3)[C@H](c3ccccc3)OC(=O)[C@H]2[C@@H]1C(=O)N1CCCCCCC1 -1.96
